Measured values: PubChem BioAssay AID1159580 (chemical genetic matrix, 2015)
Values joined by “and” are separate entries in the source; they are usually repeats but may differ in a detail not shown here. Equal entries are not always repeated. Hit rate of the full screen: of about 5,500 compounds, about 2,000 (36%) were called active. Not shown: some 18% with an inconclusive outcome. Rule as the data show it: active = normalized growth mostly below about 0.91 (no sharp cut-off); inconclusive = no clear call, values can overlap the other calls; inactive = mostly above about 0.92. Some of the results follow.

Experiment: chemical genetic growth profiling, strain panel (AID 1159580);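 also: tested at 20 µM; growth read once vehicle control cultures reached saturation at 30 °C; 1 = growth at the plate median or of vehicle wells; lower values mean less growth of the strain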
Details: S. cerevisiae deletion strains, growth OD

Measured: normalized growth

CCCCCC(C)N (stereo unspecified)
inactive: locus YAL013W, strain DEP1, hits give low values 1.01 | locus YAL021C, strain ccr4, hits give low values 1.02 | locus YAL026C, strain drs2, hits give low values 1.02 | locus YAL030W, strain snc1, hits give low values 1.02 | locus YBL061C, strain skt5, hits give low values 1.03 | locus YBR009C, strain hhf1, hits give low values 1.03 | locus YBR021W, strain FUR4, hits give low values 1.01 | locus YBR023C, strain chs3, hits give low values 1.05 | locus YBR171W, strain sec66, hits give low values 1.04 | locus YBR229C, strain ROT2, hits give low values 1.01 | locus YBR231C, strain swc5, hits give low values 1.04 | locus YBR279W, strain paf1, hits give low values 1.02 | locus YCL011C, strain gbp2, hits give low values 1.02 | locus YCL016C, strain dcc1, hits give low values 1.03 | locus YCL029C, strain bik1, hits give low values 0.994 | locus YCL061C, strain MRC1, hits give low values 1.02 | locus YCL069W, strain vba3, hits give low values 1.03 | locus YCR088W, strain abp1, hits give low values 1.02 | locus YDL005C, strain med2, hits give low values 1.04 | locus YDL035C, strain GPR1, hits give low values 1.02 | locus YDL040C, strain nat1, hits give low values 1.03 | locus YDL074C, strain BRE1, hits give low values 1.02 | locus YDL101C, strain DUN1, hits give low values 1 | locus YDL134C, strain PPH21, hits give low values 1.02 | locus YDL185W, strain tfp1, hits give low values 0.999 | locus YDL192W, strain arf1, hits give low values 0.997 | locus YDR001C, strain nth1, hits give low values 1.02 | locus YDR069C, strain doa4, hits give low values 1.01 | locus YDR101C, strain arx1, hits give low values 0.99 | locus YDR137W, strain rgp1, hits give low values 1.08 | locus YDR150W, strain NUM1, hits give low values 1.02 | locus YDR159W, strain sac3, hits give low values 1.02 | locus YDR162C, strain NBP2, hits give low values 1.01 | locus YDR195W, strain ref2 1.03 | locus YDR297W, strain sur2, hits give low values 1.02 | locus YDR318W, strain mcm21, hits give low values 0.994 | locus YDR334W, strain swr1, hits give low values 1.02 | locus YDR335W, strain msn5, hits give low values 1.03 | locus YDR388W, hits give low values 0.993 | locus YDR392W, strain spt3, hits give low values 0.996 | locus YDR502C, strain sam2, hits give low values 0.993 | locus YEL003W, strain gim4, hits give low values 1.02 | locus YEL037C, strain rad23, hits give low values 1.02 | locus YEL061C, strain CIN8 (second series), hits give low values 1.03 | locus YEL061C, strain CIN8, hits give low values 1.01 | locus YER015W, strain faa2, hits give low values 1.02 | locus YER016W, strain bim1, hits give low values 1.02 | locus YER110C, hits give low values 0.989 | locus YER111C, strain swi4, hits give low values 1.03 | locus YER155C, strain BEM2 (second series), hits give low values 1 | locus YER155C, strain BEM2, hits give low values 1.02 | locus YER167W, strain BCK2, hits give low values 1.01 | locus YFR010W, strain ubp6, hits give low values 1.02 | locus YGL078C, strain dbp3, hits give low values 0.995 | locus YGL086W, strain mad1, hits give low values 1.01 | locus YGL167C, strain pmr1, hits give low values 1.03 | locus YGL173C, strain kem1, hits give low values 1.03 | locus YGL227W, strain vid30, hits give low values 1.02 | locus YGL240W, strain doc1, hits give low values 1.02 | locus YGL248W, strain PDE1, hits give low values 1 | locus YGL253W, strain hxk2, hits give low values 1.03 | locus YGR078C, strain PAC10, hits give low values 0.908 | locus YGR135W, strain pre9, hits give low values 0.996 | locus YGR229C, strain SMI1, hits give low values 1.01 | locus YGR252W, strain gcn5, hits give low values 1.05 | locus YHR027C, strain rpn1, hits give low values 1.02 | locus YHR030C, strain SLT2, hits give low values 1.02 and 1.01 | locus YHR079C, strain IRE1 (second series), hits give low values 0.996 | locus YHR079C, strain IRE1, hits give low values 0.99 | locus YHR094C, strain hxt1, hits give low values 0.998 | locus YHR129C, strain ARP1, hits give low values 1.01 | locus YHR142W, strain chs7, hits give low values 1.04 | locus YHR200W, strain rpn10, hits give low values 0.996 | locus YIL066C, strain RNR3, hits give low values 1.02 | locus YIL073C, strain SPO22, hits give low values 0.987 | locus YIL125W, strain kgd1, hits give low values 1 | locus YIR030C, strain dcg1, hits give low values 0.996 | locus YJL092W, strain hpr5, hits give low values 1.02 | locus YJL095W, strain BCK1 (second series), hits give low values 1.02 | locus YJL095W, strain BCK1, hits give low values 0.999 and 1 | locus YJL115W, strain asf1, hits give low values 1.02 | locus YJL129C, strain trk1, hits give low values 1.05 | locus YJL134W, strain LCB3, hits give low values 1 | locus YJL154C, strain vps35, hits give low values 1.01 | locus YJL164C, strain tpk1, hits give low values 1.02 | locus YJL166W, strain qcr8, hits give low values 1.02 | locus YJL168C, strain set2, hits give low values 0.991 | locus YJL187C, strain SWE1 (second series), hits give low values 1.01 | locus YJL187C, strain SWE1, hits give low values 1.02 | locus YJR043C, strain POL32, hits give low values 0.998 | locus YJR066W, strain TOR1, hits give low values 0.942
